Measured values as given in PubChem BioAssay (Tox21).
Records with an inconclusive call do not appear. Activity calls are given as the source filed them. Unless noted, calls follow the shape of the dose curve; as a rule, active = well fitted curve in the direction sought with a large enough effect in the repeat runs; inconclusive = weak or mixed curves; inactive = no such curve, though single readings can be large; an effect the other way counts as inactive or inconclusive.

How the values were obtained:
[1] = target: Peroxisome proliferator-activated receptor delta (Homo sapiens) (UniProt Q03181); experiment: qHTS assay to identify small molecule agonists of the peroxisome proliferator-activated receptor delta (PPARd) signaling pathway (AID 743212; calls by dose curve); details: HEK293H PPARd-UAS-bla, beta-lactamase FRET ratio, 17 h; series mostly up to 62.6 µM
Peroxisome proliferator-activated receptor delta (Homo sapiens), sequence (Q03181 whole entry, looked up): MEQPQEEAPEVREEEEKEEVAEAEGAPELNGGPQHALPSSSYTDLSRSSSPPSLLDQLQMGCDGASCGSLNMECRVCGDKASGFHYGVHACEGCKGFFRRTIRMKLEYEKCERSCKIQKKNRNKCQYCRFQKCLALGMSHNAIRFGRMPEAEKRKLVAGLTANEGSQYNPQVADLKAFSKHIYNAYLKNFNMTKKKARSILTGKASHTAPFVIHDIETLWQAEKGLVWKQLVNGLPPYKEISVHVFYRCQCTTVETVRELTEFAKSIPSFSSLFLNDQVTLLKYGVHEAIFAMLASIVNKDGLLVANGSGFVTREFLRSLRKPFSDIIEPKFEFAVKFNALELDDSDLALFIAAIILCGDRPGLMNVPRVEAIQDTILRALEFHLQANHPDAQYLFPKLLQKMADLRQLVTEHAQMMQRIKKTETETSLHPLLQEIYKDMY
In short: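 HEK293H PPARd-bla cells; 5 h preincubation 37 C/5% CO2; compound (DMSO) 37 C; LiveBLAzer B/G FRET substrate 2 h RT; fluorescence intensity.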

[2] = qHTS assay to identify small molecule antagonists of the peroxisome proliferator-activated receptor delta (PPARd) signaling pathway - cell viability counter screen (AID 743213); details: PPARd-bla HEK293H viability, CellTiter-Glo luminescence, 17 h; series mostly up to 62 µM; also: nearly all actives have a fitted effect of over 50% in size; also: potency is read from the fitted curve at half-maximal effect
In short: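 PPARd-bla HEK293H cells were treated with compounds plus agonist L165041 (300 nM final) for 17 h at 37 C. Viability was then read in the same wells by CellTiter-Glo luminescence after 30 min at room temperature.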

[3] = target: Peroxisome proliferator-activated receptor delta (Homo sapiens) (UniProt Q03181); experiment: qHTS assay to identify small molecule antagonists of the peroxisome proliferator-activated receptor delta (PPARd) signaling pathway (AID 743215; active = well fitted inhibition curve with a large enough effect in the signal ratio in the repeat runs, not every such curve was filed as active; the % refers to the signal ratio;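 also: cells stimulated with agonist L165041 at 300 nM final during compound exposure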; also: potency is read from the fitted curve at half-maximal effect); details: HEK293H PPARd-UAS-bla, beta-lactamase FRET ratio, antagonist, 17 h; series mostly up to 62 µM
In short: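 With L165041 present at 300 nM final, compounds were incubated 17 h at 37 C on PPARd UAS-bla HEK293H cells. A FRET-based beta-lactamase substrate was then applied for 2 h at room temperature and fluorescence intensity recorded.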

[4] = target: Bile acid receptor (Homo sapiens) (UniProt Q96RI1); experiment: qHTS assay to identify small molecule antagonists of the farnesoid-X-receptor (FXR) signaling pathway (AID 743217; active = well fitted inhibition curve with a large enough effect in the signal ratio in the repeat runs, not every such curve was filed as active; the % refers to the signal ratio); details: HEK293T FXR-UAS-bla, beta-lactamase ratio, CDCA-stimulated, 16 h; series mostly up to 62.6 µM
Bile acid receptor (Homo sapiens), sequence (Q96RI1 whole entry, looked up): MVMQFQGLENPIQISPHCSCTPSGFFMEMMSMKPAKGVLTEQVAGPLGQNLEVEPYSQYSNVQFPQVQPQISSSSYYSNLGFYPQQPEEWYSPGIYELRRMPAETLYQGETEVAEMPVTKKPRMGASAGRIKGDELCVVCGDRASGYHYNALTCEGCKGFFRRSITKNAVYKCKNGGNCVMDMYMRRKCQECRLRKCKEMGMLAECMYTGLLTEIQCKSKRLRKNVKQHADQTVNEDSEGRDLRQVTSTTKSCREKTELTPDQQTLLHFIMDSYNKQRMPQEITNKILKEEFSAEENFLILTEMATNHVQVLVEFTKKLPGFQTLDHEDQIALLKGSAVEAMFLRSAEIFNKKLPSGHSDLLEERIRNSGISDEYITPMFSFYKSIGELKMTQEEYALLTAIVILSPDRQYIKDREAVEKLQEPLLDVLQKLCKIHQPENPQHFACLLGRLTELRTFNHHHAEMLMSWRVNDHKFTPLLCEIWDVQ
In short: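 In this cell-based antagonist screen, inhibition of CDCA-driven (50 uM final) UAS-beta-lactamase expression in HEK 293T cells was measured by FRET fluorescence following 16 h compound exposure at 37 °C.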

[5] = qHTS assay to identify small molecule agonists of the farnesoid-X-receptor (FXR) signaling pathway - cell viability counter screen (AID 743218); details: FXR-bla HEK293T viability, CellTiter-Glo luminescence, 16 h; series mostly up to 62.6 µM; also: nearly all actives have a fitted effect of over 45% in size; also: potency is read from the fitted curve at half-maximal effect
In short: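 After 16 h at 37 C with test compounds, FXR-bla HEK 293T cells were given LiveBLAzer B/G substrate for 2 h at RT and then CellTiter-Glo; luminescence was taken after 30 min.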

[6] = target: Bile acid receptor (Homo sapiens) (UniProt Q96RI1); experiment: qHTS assay to identify small molecule agonists of the farnesoid-X-receptor (FXR) signaling pathway (AID 743220; active = well fitted activation curve with a large enough effect in the signal ratio in the repeat runs, not every such curve was filed as active; the % refers to the signal ratio); details: HEK293T FXR-UAS-bla, beta-lactamase FRET ratio, 16 h; series mostly up to 62.6 µM
In short: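 Beta-lactamase reporter under UAS control in GeneBLAzer FXR HEK 293T cells (5000/well) measured with LiveBLAzer FRET substrate after 2 h at room temperature. Compound exposure lasted 16 h at 37C.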

[7] = qHTS assay to identify small molecule antagonists of the farnesoid-X-receptor (FXR) signaling pathway - cell viability counter screen (AID 743221; active = well fitted cell-killing curve with a large enough effect in the repeat runs, not every such curve was filed as active; also: nearly all actives have a fitted effect of over 50% in size; also: potency is read from the fitted curve at half-maximal effect); details: FXR-bla HEK293T viability, CellTiter-Glo luminescence, 16 h; series mostly up to 62.6 µM
In short: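 HEK 293T FXR-bla cells, 5 h pre-incubation; compound + CDCA 50 uM final, 16 h, 37 C; beta-lactamase FRET read first, then CellTiter-Glo luminescence, 30 min RT.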

[8] = target: Vitamin D3 receptor (Homo sapiens) (UniProt P11473); experiment: qHTS assay to identify small molecule agonists of the vitamin D receptor (VDR) signaling pathway (AID 743222; calls by dose curve); details: HEK293T VDR-UAS-bla, beta-lactamase FRET ratio, 16 h; series mostly up to 63.5 µM
Vitamin D3 receptor (Homo sapiens), sequence (P11473 whole entry, looked up): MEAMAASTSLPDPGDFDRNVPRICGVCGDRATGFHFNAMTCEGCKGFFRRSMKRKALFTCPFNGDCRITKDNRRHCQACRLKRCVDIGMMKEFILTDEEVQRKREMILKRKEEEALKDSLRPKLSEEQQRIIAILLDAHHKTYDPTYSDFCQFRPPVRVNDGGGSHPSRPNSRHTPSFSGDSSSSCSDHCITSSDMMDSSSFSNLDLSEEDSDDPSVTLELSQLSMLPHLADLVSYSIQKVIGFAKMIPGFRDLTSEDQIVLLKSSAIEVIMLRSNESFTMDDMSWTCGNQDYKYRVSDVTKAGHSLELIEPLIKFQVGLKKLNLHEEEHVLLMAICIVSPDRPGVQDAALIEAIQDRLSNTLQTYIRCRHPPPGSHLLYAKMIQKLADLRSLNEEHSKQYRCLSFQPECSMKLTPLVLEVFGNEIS
In short: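 VDR-bla cells were seeded, left 4 h, treated with compounds in DMSO for 16 h, incubated 2 h at RT with B/G FRET substrate, and read for fluorescence.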

[9] = target: Vitamin D3 receptor (Homo sapiens) (UniProt P11473); experiment: qHTS assay to identify small molecule antagonists of the vitamin D receptor (VDR) signaling pathway (AID 743223; active = well fitted inhibition curve with a large enough effect in the signal ratio in the repeat runs, not every such curve was filed as active; the % refers to the signal ratio; also: potency is read from the fitted curve at half-maximal effect); details: VDR-UAS-bla HEK293T, beta-lactamase FRET ratio, 16 h; series mostly up to 61 µM
In short: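 Beta-lactamase reporter read-out: FRET substrate fluorescence after 2 h at room temperature, following 16 h exposure of VDR-bla cells to test compound plus 3 nM (final) 1alpha,25-dihydroxyvitamin D3 agonist at 37C.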
% is scaled to controls: 0 for no effect and ±100 for the full control effect.

O=[N+]([O-])c1ccc(O)cc1C(F)(F)F
inactive: Potency [1] | Potency [2] | Potency [3] | Potency [4] | Potency [5] | Potency [6] | Potency [7] | Potency [8] | Potency [9]

CCCCCCCCCCC[C@@H](C[C@@H]1OC(=O)[C@H]1CCCCCC)OC(=O)[C@H](CC(C)C)NC=O
inactive: Potency [1] | Potency [2] | Potency [5] | Potency [9]

Sc1nc2ccccc2s1
active: Potency [3] 38.9 µM
inactive: Potency [1] | Potency [4] | Potency [5] | Potency [7] | Potency [8] | Potency [9]

OC1CCC(C2CCCCC2)CC1 (configuration not stated)
inactive: Potency [1] | Potency [2] | Potency [4] | Potency [6] | Potency [7] | Potency [8] | Potency [9]

C=CC(=O)Nc1cc2c(Nc3ccc(F)c(Cl)c3)ncnc2cc1OCCCN1CCOCC1
inactive: Potency [1] | Potency [2] | Potency [6] | Potency [7] | Potency [9]

Nc1ccc(Oc2ccc(Cl)cc2)cc1
inactive: Potency [1] | Potency [2] | Potency [3] | Potency [4] | Potency [5] | Potency [6] | Potency [7] | Potency [9]

CNc1ccc([N+](=O)[O-])cc1
active: Potency [5] 27.6 µM
inactive: Potency [2] | Potency [7]

COC1=C(OC)C(=O)C(CCCCCCCCCCO)=C(C)C1=O
active: Potency [3] 26.6 µM
inactive: Potency [2] | Potency [5] | Potency [6] | Potency [7] | Potency [8]

CNC(=O)c1ccccc1Sc1ccc2c(/C=C/c3ccccn3)n[nH]c2c1
active: Potency [2] 18.8 µM

CCCCN(CCCC)CC(O)c1cc(Cl)cc2c1-c1ccc(Cl)cc1/C2=C/c1ccc(Cl)cc1 (configuration not stated)
inactive: Potency [9]
active: Potency [2] 29.8 µM | Potency [5] 29.8 µM

O=C(O)O
active: Potency [2] 2.37 µM
inactive: activation [1] -0.685% [at 5.95 µM] | activity change, negative = cytotoxicity [7] -10.5% [at 5.95 µM] | activity change, negative = inhibition [9] 0.752% [at 6.95 µM]

C=CC(=O)OCCOC(=O)C=C
inactive: Potency [2] | Potency [7] | Potency [9]

C#C[C@]1(O)CC[C@H]2[C@@H]3[C@H](C)CC4=C(CCC(=O)C4)[C@H]3CC[C@@]21C
inactive: Potency [1] | Potency [2] | Potency [5] | Potency [7] | Potency [8] | Potency [9]

Oc1c(I)cc(Cl)c2cccnc12
inactive: Potency [7] | Potency [8]
active: Potency [9] 8.69 µM

CCO[C@@H]1O[C@H](C(COCc2ccccc2)OCc2ccccc2)[C@H](OCc2ccccc2)[C@H]1O (some centres not stated)
inactive: Potency [2] | Potency [6]
active: Potency [5] 21.1 µM | Potency [7] 13.3 µM

CN1CCN(Cc2cc(-c3ccc4[nH]c(=O)oc4c3)co2)[C@@H](c2ccc(F)cc2)C1
inactive: Potency [1] | Potency [3] | Potency [4] | Potency [6] | Potency [7] | Potency [8] | Potency [9]

OC12N=C(c3ccccc3)SC1Cc1cc(Cl)ccc12 (configuration not stated)
inactive: Potency [1] | Potency [2] | Potency [4] | Potency [5] | Potency [6] | Potency [8] | Potency [9]
